# From PubChem BioAssay AID1463 (National Center for Advancing Translational Sciences (NCATS), 2008)
# Values joined by “and” are separate entries in the source; they are usually repeats but may differ in a detail not shown here. Equal values may be shown once. Hit rate of the full screen: of about 280,000 compounds, about 2,600 (0.93%) were called active. Where a call stands in place of a potency, no number is given. Not shown: some 8% with an inconclusive outcome. Calls come from the whole dose curve; as a rule, active = well fitted curve in the direction sought with a large enough effect; inconclusive = small, poorly fitted or top-dose-only effect; inactive = flat fitted curve, though single readings scatter. Only a selection was taken, and actives are over-represented in it overall.
# Assay: Counterscreen qHTS for Inhibitors of Tau Fibril Formation, Fluorescence Polarization; note: nearly all actives have a fitted effect of over 55% in size
# Details: tau K18 P301L (four-repeat tau fragment) Alexa594 fluorescence, heparin fibrillization; series mostly up to 57.7 µM
# Excerpt: NIH Molecular Libraries Probe Production Network [MLPCN]
# NIH Chemical Genomics Center [NCGC]
# Assay Provider: Carlo Ballatore, University of Pennsylvania
# The microtubule-associated protein tau is an abundant protein in the axons of neurons that stabilizes microtubules. With its ability to modulate microtubule dynamics, tau contributes directly or indirectly, to key structural and regulatory cellular functions. Particularly important is the influence tau exerts on axonal transport, which allows signaling molecules, trophic factors and other essential cellular constituents to travel along the axons. Under pathological conditions, tau becomes sequestered into insoluble aggregates called neurofibrillary tangles. This phenomenon is believed to have pathological consequences by promoting axonal transport deficits that ultimately lead to synaptic dysfunction and neuronal loss. To identify inhibitors of tau aggregation, a heparin-induced tau fibril formation assay was used that employed a recombinantly expressed fragment of tau, K18 (Q242-E372), bearing a P301L mutation (Gustke et al. 1994; Hong et al. 1998). […] Total fluorescence (555 nm excitation and 632 nm emission) was measured to identify fluorescent or absorbent compounds at this wavelength. Such compounds may be artifacts that interfere with the Alexa 594 Tau fluorescence polarization assay.
# Gustke, N., B. Trinczek, et al. (1994). "Domains of tau protein and interactions with microtubules." Biochemistry 33(32): 9511-22.
# Hong, M., V. Zhukareva, et al. (1998).
# Li, W. and V. M. Lee (2006). "Characterization of two VQIXXK motifs for tau fibrillization in vitro." Biochemistry 45(51): 15692-701.
# von Bergen, M., S. Barghorn, et al. (2001). "Mutations of tau protein in frontotemporal dementia promote aggregation of paired helical filaments by enhancing local beta-structure." J Biol Chem 276(51): 48165-74.
# NCGC Assay Protocol Summary:
# For screening, 2 uL/well human K18 P301L (15 uM unlabeled and 0.24 uM Alexa 594-labeled tau final concentrations) in reagent buffer (100 mM sodium acetate pH 7) was dispensed into black solid 1536-well plates (Grenier) using a solenoid-based dispenser. Following transfer of 23 nL compound or DMSO vehicle by a pin tool, 2 uL/well heparin (20 uM final concentration) in reagent buffer was added and the plate centrifuged 15 s at 1000 RPM. Plates were incubated 6 hr at 37 C and then 1 uL/well ThT (30 uM final concentration) was added. After a 1 hr ambient incubation, the plates were read by an Envision (Perkin Elmer) to monitor Alexa 594 FP (555 nm excitation and 632 nm emission).
# Keywords: NIH Roadmap, MLPCN, MLI, MLSMR, NCGC, qHTS, tau, tauopathies, Alzheimer's disease, fibril, neurodegeneration, aggregation
# Potency is the fitted concentration of half-maximal effect; tags give direction and shape of the fitted curve or compound fluorescence and quenching.
row,SMILES,Potency
1,CN(C)C1C(=O)C(C(N)=O)=C(O)[C@@]2(O)C(=O)C3=C(O)c4c(O)cccc4[C@@](C)(O)C3C[C@@H]12 (stereo not given in full),inactive
2,CCCN(C/C=C/I)C1CCc2ccc(O)cc2C1 (stereo not given),inactive
3,O=C(OCC1O[C@@H](OC(=O)c2cc(O)c(O)c(O)c2)[C@@H](OC(=O)c2cc(O)c(O)c(O)c2)[C@@H](OC(=O)c2cc(O)c(O)c(O)c2)[C@@H]1OC(=O)c1cc(O)c(O)c(O)c1)c1cc(O)c(O)c(O)c1 (stereo not given in full),10 µM [quencher] (active)
4,COc1ccccc1-c1[se]c2ccccc2c1I,inactive
5,N#CC(C#N)=Cc1cc(O)c(O)c([N+](=O)[O-])c1,inactive
6,COC1CC(OC2CC[C@@]3(C=O)C4CC[C@]5(C)C(C6=CC(=O)OC6)CC[C@@]5(O)C4CC[C@]3(O)C2)OC(C)C1O (stereo not given in full),inactive
7,CC[C@@H]1CN2CC[C@@H]1C[C@H]2[C@H](O)c1ccnc2ccc(OC)cc12,inactive
8,CCCCCCCCCCCCCC(=O)O[C@@H]1[C@@H](C)[C@@]2(O)[C@@H](C=C(CO)C[C@]3(O)C(=O)C(C)=C[C@@H]23)[C@@H]2C(C)(C)[C@]12OC(C)=O,inactive
9,CO[C@@H]1C[C@@H](C[C@H]2CC[C@H](C)[C@@H]([C@@H](C)C(=O)O)O2)O[C@]2(O[C@](C)([C@H]3CC[C@@](C)(C4OC([C@H]5O[C@@](O)(CO)[C@H](C)C[C@@H]5C)C[C@@H]4C)O3)C[C@H]2C)[C@@H]1C (stereo not given in full),inactive
10,CC(C)(C)c1ccc(S(=O)(=O)Nc2ccc(O)c(Sc3nc4ccccc4s3)c2)cc1,8.91 µM [quencher] (active)
11,CN(C)[C@@H]1C(=O)C(C(N)=O)=C(O)[C@@]2(O)C(=O)C3=C(O)c4c(O)cccc4[C@@](C)(O)C3CC12 (stereo not given in full),inactive
12,C=CCN1CCC2(C)c3cc(O)ccc3CC1[C@@H]2C (stereo not given in full),inactive
13,CC(=O)c1c(O)c(C)c(O)c(Cc2c(O)c3c(c(C(=O)/C=C/c4ccccc4)c2O)OC(C)(C)C=C3)c1O,15.8 µM [quencher] (active) and 12.6 µM [quencher] (active)
14,c1ccc2sc(SNC3CCCCC3)nc2c1,inactive
15,CC[C@]1(O)C(=O)OCc2c1cc1n(c2=O)Cc2cc3ccccc3nc2-1,inactive
